Reference: PubChem BioAssay AID743314 (Broad Institute, 2014)
Measured potencies and affinities stand elsewhere. Inconclusive results are not listed. Activity calls are given as the source filed them.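 How the source made its calls: active means fitted half-maximal concentration no higher than twice the top tested dose, in every repeat run; inconclusive means repeat runs disagree, poor fit, or flat partial inhibition; inactive means the rest.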

Each compound was assayed against Endoplasmic reticulum aminopeptidase 1 (Homo sapiens) (UniProt Q9NZ08) (assay: inhibition of human ERAP1 enzyme activity – biochemical, cherry-pick, set 2, plate reader, dose response (AID 743314;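 further: 0% = neutral control wells and -100% = L-leucinethiol positive control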)). Details: Recombinant ERAP1, Leu-AMC fluorescence, 60 min; series mostly up to 11 µM; activity change, negative = inhibition: at the top concentration.
Chain of Endoplasmic reticulum aminopeptidase 1 (Homo sapiens) (Q9NZ08 whole entry, looked up): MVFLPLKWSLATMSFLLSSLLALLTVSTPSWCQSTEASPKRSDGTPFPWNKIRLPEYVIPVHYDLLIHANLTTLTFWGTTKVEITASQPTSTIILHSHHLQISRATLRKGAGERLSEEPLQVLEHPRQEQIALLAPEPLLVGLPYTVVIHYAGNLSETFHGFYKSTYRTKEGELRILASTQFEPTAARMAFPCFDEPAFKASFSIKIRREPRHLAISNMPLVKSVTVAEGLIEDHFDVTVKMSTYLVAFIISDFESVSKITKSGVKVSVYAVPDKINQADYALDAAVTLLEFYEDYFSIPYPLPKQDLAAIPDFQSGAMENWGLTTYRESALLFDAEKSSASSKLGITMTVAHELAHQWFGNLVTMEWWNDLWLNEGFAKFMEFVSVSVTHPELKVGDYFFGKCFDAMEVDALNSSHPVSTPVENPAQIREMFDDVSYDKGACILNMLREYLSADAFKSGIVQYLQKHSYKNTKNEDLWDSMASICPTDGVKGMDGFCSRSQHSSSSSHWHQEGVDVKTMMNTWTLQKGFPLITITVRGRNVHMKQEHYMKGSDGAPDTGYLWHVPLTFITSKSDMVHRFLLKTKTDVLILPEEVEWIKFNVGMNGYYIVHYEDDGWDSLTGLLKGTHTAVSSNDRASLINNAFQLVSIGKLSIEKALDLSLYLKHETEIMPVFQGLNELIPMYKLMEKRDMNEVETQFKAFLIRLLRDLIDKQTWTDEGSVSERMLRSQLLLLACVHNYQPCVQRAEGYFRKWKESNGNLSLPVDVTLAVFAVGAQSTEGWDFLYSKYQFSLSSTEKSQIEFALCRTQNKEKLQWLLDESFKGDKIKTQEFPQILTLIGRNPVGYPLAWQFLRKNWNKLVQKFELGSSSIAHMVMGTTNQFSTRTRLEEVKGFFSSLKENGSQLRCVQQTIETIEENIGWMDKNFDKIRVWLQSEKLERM

Activity change, negative = inhibition, inactive:
COc1ccc(CN(C)C[C@H]2OCCCC[C@H](C)Oc3ccc(NS(=O)(=O)c4cccs4)cc3C(=O)N([C@H](C)CO)C[C@@H]2C)cc1 50.9%
CN(C(=O)CSc1nnc(C(F)(F)F)n1C)c1c(N)n(Cc2ccccc2)c(=O)[nH]c1=O 6.68%
COc1ccccc1CN1[C@H](CO)[C@@H](c2ccccc2)C12CN(C(=O)c1ccccn1)C2 18.1%
Cc1ccc(CN2C(=O)CCC2C(=O)NCCN2CCN(c3cccc(Cl)c3)CC2)cc1 (centres undefined) 5.74%
CCCCCn1c(=NC(=O)c2ccco2)c(C(=O)OCC)cc2c(=O)n3ccccc3nc21 -30.4%
C=CCn1nnnc1SCC(=O)Nc1cccc(C(F)(F)F)c1 9.34%
C[C@H]1CN([C@@H](C)CO)C(=O)Cc2cc(NC(=O)Nc3cccc4ccccc34)ccc2O[C@@H]1CN(C)Cc1ccc(C(=O)O)cc1 19.6%
COC(=O)[C@H]1[C@H](CO)[C@H]2Cn3c(ccc(C4=CCCC4)c3=O)[C@H]2N1C(=O)C1CC1 33.1%
CCN(Cc1ccc(OC)c(F)c1)C(=O)C1CCCO1 (centres undefined) -14.1%
O=C(C[C@H]1CC[C@H](NC(=O)C2CCOCC2)[C@H](CO)O1)NCc1ccncc1 27.6%
COc1ccc(CN(C)C[C@H]2Oc3c(NC(=O)NC4CCCCC4)cccc3C(=O)N([C@@H](C)CO)C[C@@H]2C)cc1 13.4%
CCN1CCCC1CNS(=O)(=O)c1cccc(C(F)(F)F)c1 (centres undefined) -3.89%
COc1ccccc1-c1cc(-c2ccccc2)nc(SCC(=O)O)c1C#N -3.43%
C[C@H](CO)N1C[C@H](C)[C@H](CN(C)CC2CCCCC2)Oc2ncc(-c3ccc(F)cc3)cc2C1=O 36.6%
CC(=O)Oc1ccc(-c2cc3c(OC(C)=O)cc(OC(C)=O)cc3oc2=O)cc1 13.7% [at 2.6 µM]
c1ccc(Nc2nc(NCC3CCCO3)c3ccccc3n2)cc1 (centres undefined) 38.2%
Cc1ccc(S(=O)(=O)N(C)C[C@@H]2Oc3ccc(NC(=O)c4ccncc4)cc3C(=O)N([C@H](C)CO)C[C@H]2C)cc1 22.3% [at 10 µM]
CCCNC(=O)C[C@@H]1CC[C@@H]2[C@H](COC[C@H](O)CN2C(=O)Nc2cccc(Cl)c2)O1 47.7%
CCN(CC(=O)Nc1ccccc1C(F)(F)F)C(=O)Cn1c(=O)cnc2ccccc21 -3.54%
CN1CCN(S(=O)(=O)c2cccc(C(=O)N(C)CC(=O)Nc3ccc(F)c(F)c3F)c2)CC1 3.77%
CC(=O)NC(CC(=O)NCCOc1ccccc1F)c1ccccc1 (centres undefined) -12.5%
Cc1nc2ccc(NC(=O)c3ccc(=O)[nH]c3)cc2s1 -4.05%
CC(C)c1ccc(OC(=O)c2cccc(S(=O)(=O)N3CCN(C)CC3)c2)cc1 -4.13%
C[C@H](NC(=O)C[C@H]1CC[C@H]2[C@@H](COC[C@H](O)CN2C(=O)Nc2ccccc2)O1)c1ccccc1 46.1%
CN1[C@H](C(=O)N2CCCCC2)[C@@H](CO)[C@@H]2Cn3c(ccc(/C=C/c4ccccc4)c3=O)[C@@H]21 5.94% [at 5.6 µM]
COc1ccc(NC(=O)N[C@@H]2CC[C@@H](CCn3cc(-c4ccc(F)cc4)nn3)O[C@H]2CO)cc1 32.5%
CC(=O)Oc1cc2oc(=O)cc(C)c2cc1Cl 264%
CCN(C(=O)COC(=O)c1cnc(C)cn1)C1CCS(=O)(=O)C1 (centres undefined) -8.22%
CCN(CC)CCCN=C1N[C@@H](c2cccc(C(F)(F)F)c2)C(C(=O)OC)=C(C)N1CC -14.6%
O=C(C[C@H]1CC[C@@H](NC(=O)Cc2ccccn2)[C@@H](CO)O1)NCCCN1CCOCC1 32.1%
CCOc1ccc(OCCCC(=O)N2CCN(S(=O)(=O)c3ccc(Cl)cc3)CC2)cc1 7.04%
CCCN1[C@@H]2Cn3c(ccc(-c4cccnc4)c3=O)[C@H]1[C@@H](C(=O)NCCc1cn(C)cn1)[C@@H]2CO 36%
N#Cc1c(N)n(CCNC(=O)c2ccccc2)c2nc3ccccc3nc12 46.6%
C[C@@H]1CN([C@@H](C)CO)C(=O)c2cccc(NC(=O)Nc3ccc(C(F)(F)F)cc3)c2O[C@H]1CN(C)C 29%
CCCC(=O)Nc1ccc2c(c1)OC[C@@H](C)N(CC1CCOCC1)C[C@H](C)[C@@H](OC)CN(C)C2=O 37.4%
CC(=O)N1CC[C@@H]2[C@@H](CO)N(C)c3ccc(-c4ccc(C#N)cc4)cc3[C@@H]21 -0.418%
CCCN1[C@@H]2c3ccc(-c4cccnc4)c(=O)n3C[C@H]1[C@H](CO)[C@H]2C(=O)NCCc1cn(C)cn1 38.1%
CCCCC1CCC(C(=O)OC(C)C(=O)Nc2ccc(NC(C)=O)cc2)CC1 (centres undefined) -2.34%
C[C@@H]1CN([C@@H](C)CO)C(=O)c2cc(NS(=O)(=O)c3ccc(Cl)cc3)ccc2O[C@@H](C)CCCCO[C@H]1CN(C)C 37.5% [at 5.6 µM]
